Assay results reported in PubChem BioAssay (NCATS).
Values without a mark were called inactive. Results filed as inconclusive are left out. Where a call stands in place of a potency, no number is given. Active and inactive are the calls of the source. Unless noted, the call rests on the fitted dose curve; in most records, active means well fitted curve in the direction sought with a large enough effect; inconclusive means small, poorly fitted or top-dose-only effect, or another doubt; inactive means no such curve, though single readings can be large; an effect the other way counts as inactive or inconclusive.

Legend:
[1] = biological target: Cytochrome P450 1A2 (Homo sapiens) (UniProt P05177); assay: p450-cyp1a2 (AID 410; calls by dose curve; further: potency means the concentration at half of the fitted maximal effect)
Outline: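 Human CYP1A2 (20nM) demethylated Luciferin-ME at its Km (100uM) in 100mM KPO4. After 10 min compound preincubation, NADPH regeneration ran the reaction 60 min at room temperature. Luciferin was read by luminescence, normalized to 57 uM furafylline.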

[2] = biological target: Glucocorticoid receptor (Homo sapiens) (UniProt P04150); assay: GR-GFP Redistribution (AID 450;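 active means compounds whose dose series gives a full or clear partial fitted curve of increased nuclear translocation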; further: potency means the concentration at half of the fitted maximal effect); conditions: U2OS GR-GFP nuclear translocation, laser cytometry, 2 h
[3] = biological target: Glucocorticoid receptor (Homo sapiens) (UniProt P04150); assay: GR-EFC Redistribution (AID 451; calls by dose curve; further: potency means the concentration at half of the fitted maximal effect); conditions: CHO-K1 GR-EFC translocation, beta-gal luminescence, 2 h
Outline: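 Translocation of GR-ED fusion to nuclear EA restores b-gal, read by luminescence after 1 h room-temperature detection. Engineered CHO-K1 biosensor cells, 1,000/well, exposed 2 h at 37 C to titrations up to 46 uM final.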

[4] = biological target: Mitogen-activated protein kinase 10 (Mus musculus) (UniProt Q61831); assay: JNK3 AlphaScreen Assay (AID 530; active means well fitted curve in either direction with a large enough effect, not every such curve was filed as active;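 further: kinase came from lysate of stimulated human HepG2 cells; signal reports phosphorylation of biotinylated GST-cJun 1-79 at Ser73 with 10 µM ATP; series mostly up to about 57 µM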)
Outline: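 Room-temperature AlphaScreen kinase assay; pre-activated HepG2 lysate as JNK3 source, biotin-GST-cJun(1-79) substrate, 10 uM ATP, compound 15 min preincubation.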

[5] = biological target: 3',5'-cyclic-AMP phosphodiesterase 4B (Homo sapiens) (UniProt Q07343); assay: qHTS Assay for Inhibitors of PDE-IV (AID 607; active means well fitted activation curve with a large enough effect in the main read-out, with a control signal flat, not every such curve was filed as active)
Outline: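 Live HEK293 cells with a modified cyclic nucleotide-gated (CNG) channel report intracellular cAMP via membrane-potential dye fluorescence (ex 535/em 590 nm). Endogenous PDE-IV was targeted. Compounds were tested at up to 22.9 uM final; RO 20-1724 100 uM served as control.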

[6] = biological target: Ubiquitin carboxyl-terminal hydrolase 1 (Homo sapiens) (UniProt O94782); assay: Inhibitors of USP1/UAF1: Pilot qHTS (AID 504865); further: nearly all actives have a fitted effect of over 35% in size; further: potency means the concentration at half of the fitted maximal effect
Outline: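 1nM USP1/UAF1 + cpd, 15 min RT; start w/ Ub-Rho 150nM final; kinetic FL 480/540 nm, 6 reads q60 s. Buffer 50mM HEPES pH 7.8, 0.5mM EDTA, 1mM TCEP, 0.01% Tween-20, 0.1 mg/ml BSA.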

[7] = biological target: DNA dC->dU-editing enzyme APOBEC-3G (Homo sapiens) (UniProt Q9HC16); assay: qHTS for inhibitors of Vif-A3G interactions: Validation (AID 588379); further: potency means the concentration at half of the fitted maximal effect
Outline: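 HeLa cells stably expressing Vif and A3G-eYFP, 700 cells/well, incubated overnight at 37 deg C, then exposed to compound overnight at 37 deg C. Inhibition of Vif-mediated degradation read as increased yellow fluorescence (Ex 488/Em 500-530) by laser-scanning cytometry.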

[8] = tested on: Zika virus NS2B-NS3 protease; assay: Primary screen GU AMC qHTS for Zika virus inhibitors (AID 1347154); further: nearly all actives have a fitted effect of over 70% in size
Outline: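 Fluorogenic AMC-substrate cleavage by noncovalent NS2B-NS3 protease complex (25 nM, pH 8.0 Tris buffer with Tween 20) followed for 15 minutes at room temperature (~20% conversion). Percent inhibition from ex340/em450 signal change, fitted by 4-parameter Hill equation.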

[9] = Primary qHTS for small molecule stabilizers of the endoplasmic reticulum resident proteome: Secreted ER Calcium Modulated Protein (SERCaMP) assay (AID 1508630)
Outline: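 GLuc-SERCaMP-expressing SH-SY5Y cells, pretreated 16 h with compound, are challenged with thapsigargin to empty ER calcium stores; after 4 h, coelenterazine is added directly to the medium and luminescence is imaged.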

[10] = biological target: Cytochrome P450 3A4 (Homo sapiens) (UniProt P08684); assay: qHTS Assay for Inhibitors and Substrates of Cytochrome P450 3A4 (AID 884); further: nearly all actives have a fitted effect of over 50% in size; further: potency means the concentration at half of the fitted maximal effect
Outline: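 20 nM human CYP3A4 with 25 uM Luciferin-PPXE (at KM) in 200 mM KPO4, preincubated 10 min with compound; NADPH regeneration started a 60 min RT reaction. Luciferin detected by luminescence, normalized to 57 uM ketoconazole as full inhibition.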

[11] = biological target: Cytochrome P450 3A4 (Homo sapiens) (UniProt P08684); assay: qHTS Assay for Activators of Cytochrome P450 3A4 (AID 885); further: nearly all actives have a fitted effect of over 65% in size; further: potency means the concentration at half of the fitted maximal effect
Outline: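 Quantitative HTS format: compounds preincubated with 20nM human CYP3A4 and Luciferin-PPXE substrate at KM, reaction started by NADPH regeneration, stopped after 60 min, luciferase luminescence read 20 min later.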

[12] = biological target: Cytochrome P450 2C9 (Homo sapiens) (UniProt P11712); assay: qHTS Assay for Inhibitors and Substrates of Cytochrome P450 2C9 (AID 883); further: nearly all actives have a fitted effect of over 60% in size; further: potency means the concentration at half of the fitted maximal effect
Outline: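 Turnover of Luciferin-H (100uM, KM) by 10nM human CYP2C9 was measured over 60 min at 37C with NADPH regeneration; inhibitors and some substrates reduce luminescence. Data normalized to sulphaphenazole 57uM.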

[13] = biological target: Cytochrome P450 2C19 (Homo sapiens) (UniProt P33261); assay: qHTS Assay for Inhibitors and Substrates of Cytochrome P450 2C19 (AID 899); further: potency means the concentration at half of the fitted maximal effect; nearly all actives have a fitted effect of over 60% in size
Outline: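 Reactions contain 5nM enzyme, 10uM Luciferin-H EGE (KM) and 50mM KPO4; compound preincubates 10 min at 37C, NADPH regeneration starts turnover for 60 min. Luminescence after detection reagent gives activity.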

3',5'-cyclic-AMP phosphodiesterase 4B (Homo sapiens), sequence (Q07343 whole entry, looked up): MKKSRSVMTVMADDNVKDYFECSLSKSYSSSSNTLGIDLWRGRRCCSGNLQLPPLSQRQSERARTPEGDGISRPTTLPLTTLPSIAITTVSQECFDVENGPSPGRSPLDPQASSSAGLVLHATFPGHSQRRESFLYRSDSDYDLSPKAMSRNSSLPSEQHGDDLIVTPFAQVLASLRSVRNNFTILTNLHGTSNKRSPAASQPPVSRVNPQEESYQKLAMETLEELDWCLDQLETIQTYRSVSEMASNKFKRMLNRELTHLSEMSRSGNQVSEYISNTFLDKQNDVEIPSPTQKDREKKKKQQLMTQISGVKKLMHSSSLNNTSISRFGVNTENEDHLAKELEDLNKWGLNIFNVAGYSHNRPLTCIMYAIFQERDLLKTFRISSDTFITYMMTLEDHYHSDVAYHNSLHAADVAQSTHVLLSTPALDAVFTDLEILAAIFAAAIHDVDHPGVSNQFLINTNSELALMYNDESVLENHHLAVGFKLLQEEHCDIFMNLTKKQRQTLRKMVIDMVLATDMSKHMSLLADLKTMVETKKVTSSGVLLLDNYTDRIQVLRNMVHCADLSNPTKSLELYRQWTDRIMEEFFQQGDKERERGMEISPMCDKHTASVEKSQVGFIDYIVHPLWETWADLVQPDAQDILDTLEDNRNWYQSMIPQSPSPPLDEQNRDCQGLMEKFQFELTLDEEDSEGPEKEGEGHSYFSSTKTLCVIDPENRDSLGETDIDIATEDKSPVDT
DNA dC->dU-editing enzyme APOBEC-3G (Homo sapiens), sequence (Q9HC16 whole entry, looked up): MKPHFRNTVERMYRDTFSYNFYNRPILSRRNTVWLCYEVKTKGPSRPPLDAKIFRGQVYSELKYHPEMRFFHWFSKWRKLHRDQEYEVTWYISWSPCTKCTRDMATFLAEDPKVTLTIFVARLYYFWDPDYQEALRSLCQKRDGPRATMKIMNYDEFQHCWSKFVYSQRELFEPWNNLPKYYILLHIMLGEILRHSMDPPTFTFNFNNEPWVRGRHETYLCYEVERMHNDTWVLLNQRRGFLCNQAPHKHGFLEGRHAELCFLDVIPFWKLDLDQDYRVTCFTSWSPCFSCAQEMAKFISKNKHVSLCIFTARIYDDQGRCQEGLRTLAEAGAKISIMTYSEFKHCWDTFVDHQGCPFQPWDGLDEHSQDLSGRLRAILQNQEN
Cytochrome P450 2C9 (Homo sapiens), sequence (P11712 whole entry, looked up): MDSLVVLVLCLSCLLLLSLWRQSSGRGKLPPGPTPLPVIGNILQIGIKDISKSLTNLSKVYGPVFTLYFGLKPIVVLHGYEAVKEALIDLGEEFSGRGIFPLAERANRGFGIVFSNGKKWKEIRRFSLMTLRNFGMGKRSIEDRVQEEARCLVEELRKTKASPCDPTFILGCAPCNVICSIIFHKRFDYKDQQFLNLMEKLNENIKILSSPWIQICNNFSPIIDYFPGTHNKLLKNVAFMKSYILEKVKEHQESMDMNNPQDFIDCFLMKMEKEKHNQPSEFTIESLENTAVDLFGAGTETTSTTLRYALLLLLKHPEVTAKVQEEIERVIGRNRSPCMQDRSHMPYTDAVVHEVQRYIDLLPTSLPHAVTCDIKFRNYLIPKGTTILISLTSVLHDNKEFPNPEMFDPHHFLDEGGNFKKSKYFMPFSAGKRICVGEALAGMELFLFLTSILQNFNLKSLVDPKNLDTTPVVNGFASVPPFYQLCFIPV
Glucocorticoid receptor (Homo sapiens), sequence (P04150 whole entry, looked up, the tested form may be a part): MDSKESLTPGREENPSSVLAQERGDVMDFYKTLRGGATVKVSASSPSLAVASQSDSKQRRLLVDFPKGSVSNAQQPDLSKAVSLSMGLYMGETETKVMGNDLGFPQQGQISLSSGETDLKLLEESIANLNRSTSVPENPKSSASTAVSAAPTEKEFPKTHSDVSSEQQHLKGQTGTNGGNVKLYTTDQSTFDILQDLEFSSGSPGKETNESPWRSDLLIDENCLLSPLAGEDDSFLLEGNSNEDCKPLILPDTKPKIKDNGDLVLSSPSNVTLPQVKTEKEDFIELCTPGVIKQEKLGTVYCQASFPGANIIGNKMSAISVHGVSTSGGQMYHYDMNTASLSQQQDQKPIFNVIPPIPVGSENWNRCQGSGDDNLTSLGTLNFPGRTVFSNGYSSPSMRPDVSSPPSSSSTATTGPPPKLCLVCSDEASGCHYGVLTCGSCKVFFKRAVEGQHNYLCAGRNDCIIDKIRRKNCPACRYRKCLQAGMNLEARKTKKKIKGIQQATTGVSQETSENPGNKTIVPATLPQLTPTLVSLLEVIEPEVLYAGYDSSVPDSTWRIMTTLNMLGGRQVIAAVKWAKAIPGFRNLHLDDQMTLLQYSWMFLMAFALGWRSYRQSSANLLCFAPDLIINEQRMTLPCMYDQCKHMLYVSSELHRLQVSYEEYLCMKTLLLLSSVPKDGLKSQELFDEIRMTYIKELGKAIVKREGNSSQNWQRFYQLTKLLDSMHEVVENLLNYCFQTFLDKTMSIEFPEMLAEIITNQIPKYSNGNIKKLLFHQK
Cytochrome P450 1A2 (Homo sapiens), sequence (P05177 whole entry, looked up): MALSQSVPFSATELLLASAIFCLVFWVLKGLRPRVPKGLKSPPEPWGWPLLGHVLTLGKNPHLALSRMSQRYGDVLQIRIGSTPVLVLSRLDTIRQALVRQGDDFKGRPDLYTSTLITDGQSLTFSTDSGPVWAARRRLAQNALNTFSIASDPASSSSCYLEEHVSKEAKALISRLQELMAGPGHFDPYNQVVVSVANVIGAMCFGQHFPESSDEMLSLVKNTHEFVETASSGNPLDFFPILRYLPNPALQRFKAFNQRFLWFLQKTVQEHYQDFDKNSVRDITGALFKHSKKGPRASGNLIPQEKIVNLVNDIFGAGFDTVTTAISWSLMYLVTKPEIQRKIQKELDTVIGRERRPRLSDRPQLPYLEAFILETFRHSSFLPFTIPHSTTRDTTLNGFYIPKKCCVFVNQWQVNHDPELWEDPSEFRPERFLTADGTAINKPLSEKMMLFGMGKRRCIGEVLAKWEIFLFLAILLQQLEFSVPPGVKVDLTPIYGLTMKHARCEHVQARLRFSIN
Ubiquitin carboxyl-terminal hydrolase 1 (Homo sapiens), sequence (O94782 whole entry, looked up): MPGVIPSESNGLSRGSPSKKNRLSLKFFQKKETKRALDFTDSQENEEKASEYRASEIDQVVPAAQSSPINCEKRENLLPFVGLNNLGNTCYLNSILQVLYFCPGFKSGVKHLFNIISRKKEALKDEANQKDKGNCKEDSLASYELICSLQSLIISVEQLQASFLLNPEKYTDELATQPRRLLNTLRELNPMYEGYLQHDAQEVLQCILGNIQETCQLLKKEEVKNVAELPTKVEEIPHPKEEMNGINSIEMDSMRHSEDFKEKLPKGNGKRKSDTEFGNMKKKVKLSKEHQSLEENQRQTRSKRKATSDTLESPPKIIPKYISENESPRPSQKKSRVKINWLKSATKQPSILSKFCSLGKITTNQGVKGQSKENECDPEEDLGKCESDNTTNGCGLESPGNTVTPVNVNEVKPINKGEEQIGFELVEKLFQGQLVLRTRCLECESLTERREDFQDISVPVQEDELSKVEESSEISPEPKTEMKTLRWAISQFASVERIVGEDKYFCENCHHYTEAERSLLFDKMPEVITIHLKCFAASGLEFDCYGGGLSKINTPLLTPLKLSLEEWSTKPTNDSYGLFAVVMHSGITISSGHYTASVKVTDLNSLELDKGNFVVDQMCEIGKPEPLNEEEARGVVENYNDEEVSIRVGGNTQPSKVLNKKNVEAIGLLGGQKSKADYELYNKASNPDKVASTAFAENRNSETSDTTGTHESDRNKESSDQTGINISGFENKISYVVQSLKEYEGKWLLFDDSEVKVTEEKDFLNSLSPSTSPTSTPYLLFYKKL
Cytochrome P450 2C19 (Homo sapiens), sequence (P33261 whole entry, looked up): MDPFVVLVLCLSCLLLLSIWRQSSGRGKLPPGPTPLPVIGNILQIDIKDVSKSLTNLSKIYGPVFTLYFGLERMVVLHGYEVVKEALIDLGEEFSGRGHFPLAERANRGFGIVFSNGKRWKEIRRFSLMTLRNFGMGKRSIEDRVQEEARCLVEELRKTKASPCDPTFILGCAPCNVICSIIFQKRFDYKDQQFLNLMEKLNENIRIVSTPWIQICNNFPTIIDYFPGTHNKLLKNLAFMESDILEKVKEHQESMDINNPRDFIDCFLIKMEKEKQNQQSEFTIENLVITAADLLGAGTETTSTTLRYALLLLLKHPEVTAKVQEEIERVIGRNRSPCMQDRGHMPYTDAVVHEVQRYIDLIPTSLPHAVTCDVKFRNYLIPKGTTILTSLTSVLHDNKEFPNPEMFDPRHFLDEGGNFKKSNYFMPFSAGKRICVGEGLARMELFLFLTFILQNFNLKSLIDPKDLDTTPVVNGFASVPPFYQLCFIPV
Cytochrome P450 3A4 (Homo sapiens), sequence (P08684 whole entry, looked up): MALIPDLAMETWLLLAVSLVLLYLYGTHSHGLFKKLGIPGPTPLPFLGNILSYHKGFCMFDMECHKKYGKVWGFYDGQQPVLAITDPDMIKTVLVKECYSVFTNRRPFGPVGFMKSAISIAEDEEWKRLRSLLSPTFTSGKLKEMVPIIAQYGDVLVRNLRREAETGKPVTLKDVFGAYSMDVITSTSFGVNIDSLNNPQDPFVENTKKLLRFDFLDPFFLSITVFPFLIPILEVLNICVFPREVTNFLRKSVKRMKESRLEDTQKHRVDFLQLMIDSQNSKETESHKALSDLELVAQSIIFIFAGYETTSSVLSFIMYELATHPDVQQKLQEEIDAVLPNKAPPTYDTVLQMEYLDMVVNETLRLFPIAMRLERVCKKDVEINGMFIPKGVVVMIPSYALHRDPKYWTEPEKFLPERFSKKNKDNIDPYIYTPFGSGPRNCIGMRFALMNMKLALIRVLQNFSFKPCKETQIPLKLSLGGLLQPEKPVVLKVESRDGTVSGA

Row | SMILES | Potency [1] | Potency [2] [µM] | Potency [3] [µM] | Potency [4] | Potency [5] | Potency [6] | Potency [7] | Potency [8] | Potency [9] | Potency [10] | Potency [11] | Potency [12] | Potency [13]
1 | O=C(NCCN1CCCCC1)c1ccc(I)cc1 | 25.1 µM (active) | > 46 | > 46 | inactive | inactive | inactive | inactive | inactive | inactive | – | – | – | –
2 | CNCCCCCCCCSc1nc(C(C)C)ccc1C(=O)c1cccs1 | 31.6 µM (active) | > 46 | > 46 | inactive | – | – | – | inactive | inactive | 2.51 µM (active) | inactive | – | –
3 | Clc1cccc(Nc2nnc(-c3ccccc3)c3ccccc23)c1 | 1.26 µM (active) | > 46 | > 46 | inactive | – | – | inactive | inactive | inactive | – | inactive | 3.98 µM (active) | 0.794 µM (active)
4 | O=C(Cc1ccccc1)Nc1nc2ccc(Cl)cc2c2nc(-c3ccco3)nn12 | 0.2 µM (active) | > 46 | > 46 | inactive | inactive | inactive | 21.1 µM (active) | inactive | inactive | – | inactive | 3.16 µM (active) | 1.58 µM (active)
5 | O=c1[nH]c2cc(Cl)ccc2c(O)c1-c1cccc(Oc2ccccc2)c1 | 2.51 µM (active) | > 46 | > 46 | inactive | – | inactive | inactive | inactive | inactive | – | – | – | –
6 | CC[C@@H](C)[C@H]1O[C@]2(CC[C@@H]1C)C[C@@H]1C[C@H](C/C=C(/C)[C@H](O[C@@H]3C[C@H](OC)[C@H](O[C@@H]4C[C@H](OC)[C@@H](O)[C@H](C)O4)[C@H](C)O3)[C@@H](C)/C=C\C=C3CO[C@@H]4[C@H](O)C(C)=C[C@@H](C(=O)O1)[C@]34O)O2 (tested in a mixture with another compound) | inactive | > 46 | > 46 | – | inactive | – | inactive | inactive | inactive | – | – | – | –
7 | C1=C(CN2CCOCC2)COc2c1cccc2OC[C@@H]1CNCCO1 | 12.6 µM (active) | > 46 | > 46 | inactive | inactive | inactive | inactive | inactive | inactive | – | inactive | – | –
8 | CCCN(C/C=C\I)[C@@H]1CCc2cccc(O)c2C1 | 2.51 µM (active) | > 46 | > 46 | inactive | – | – | inactive | inactive | inactive | inactive | 25.1 µM (active) | – | –
9 | COc1cc(COc2cc(N)c(Cl)cc2C(=O)CCC2CCN(CCNS(C)(=O)=O)CC2)cc(OC)c1 | inactive | > 46 | > 46 | inactive | – | – | inactive | inactive | inactive | 2 µM (active) | inactive | – | –
10 | O=C(c1ccccc1)[C@@H]1O[C@H]1c1ccc(-c2ccccc2)cc1 | 6.31 µM (active) | > 46 | > 46 | inactive | – | – | inactive | inactive | inactive | – | – | – | –
11 | CCCCN1CCC(CCC(=O)c2cc(Cl)c(N)cc2OC)CC1 | inactive | > 46 | > 46 | inactive | inactive | inactive | inactive | inactive | inactive | – | – | inactive | –
12 | CCCCCCCCCCCCCCC[C@@H](O)[C@@H](N)CO | 25.1 µM (active) | > 46 | > 46 | inactive | inactive | 31.6 µM (active) | inactive | inactive | inactive | – | – | – | –
13 | COc1ccc(CCCO[C@@H](Cn2ccnc2)c2ccc(OC)cc2)cc1 | 0.0158 µM (active) | > 46 | > 46 | inactive | – | – | – | inactive | inactive | – | – | – | –
14 | N[C@H](Cn1ccc(=O)n(Cc2ccccc2C(=O)O)c1=O)C(=O)O | inactive | > 46 | > 46 | inactive | inactive | inactive | inactive | inactive | inactive | – | – | – | –
15 | COc1ccccc1N1CCN(CCN2C(=O)c3ccccc3C(C)(C)C2=O)CC1 | 39.8 µM (active) | > 46 | > 46 | inactive | – | inactive | inactive | inactive | inactive | – | inactive | – | –
16 | CN1Cc2c(C(=O)OC(C)(C)C)ncn2-c2ccsc2C1=O | 15.8 µM (active) | > 46 | > 46 | inactive | – | inactive | inactive | inactive | inactive | – | – | 5.01 µM (active) | 1.26 µM (active)
17 | CCn1c(=O)[nH]c2ccccc21 | 31.6 µM (active) | > 46 | > 46 | inactive | inactive | inactive | inactive | inactive | inactive | – | – | – | –
18 | CCC(=O)N[C@@H]1CCc2cccc(OC)c2C1 | 12.6 µM (active) | > 46 | > 46 | inactive | inactive | inactive | inactive | inactive | inactive | – | – | – | –
